In the library only some 6.8% were active in any assay of this set; here they are far more common.
NS3h inh CB – HCV NS3 helicase inhibitors, primary screen, biochemical, fluorescence polarization, ChemBridge library; NS3h Cy5-dT15 DNA binding; inhibition, % at 100 µM; actives 1.6% (n = 16,000);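 active means inhibition above the average over every tested compound plus 3 SD, cut at about 40% in these data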
Cy5 interf NS3h – Cy5 fluorescence quenchers or enhancers, artefact control for HCV NS3 helicase inhibitor project, biochemical, ChemBridge library, Cy5 readout; actives 6% (n = 16,000); fluorescence interference ratio at 100 µM; Cy5-dT15 DNA with NS3h, fluorescence interference; actives lie on both sides; signal over control mean, under 1 quenches;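 active means compound fluorescence over control fluorescence at most 0.8, a quencher, or at least a set upper limit, an enhancer; inactive means ratio between 0.8 and the set upper limit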
* hit, by the source's call.

SMILES	NS3h inh CB	Cy5 interf NS3h
COc1ccc(N2C(=O)c3ccccc3NC2c2cccc(F)c2)cc1 (stereo not drawn)	5.5	0.995
O=C(CCNc1ccc(F)cc1)c1cccs1	10.6	1.06
COc1ccc(C2C(C(=O)c3cccs3)=C(O)C(=O)N2c2nncs2)cc1OC (stereo not drawn)	-0.3	0.968
Cc1ccc(N2C(=O)C3C4C=CC(C5CC45)C3C2=O)cc1Cl (stereo not drawn)	4.3	0.922
COc1ccc2c(c1[N+](=O)[O-])CCC/C2=N\OC(=O)c1ccccc1SC	3.1	0.629*
CC(=O)NS(=O)(=O)c1ccc(NS(=O)(=O)c2ccc(C)cc2)cc1	-0.6	0.983
CCCC(=O)c1ccc(N2CCN(C(=O)CCC)CC2)c(F)c1	14.2	0.751*
O=C(N/N=C\c1ccccc1Br)C(=O)N/N=C\c1ccccc1Br	0.9	1.02
CC(=O)c1ccc(-n2c(C)ccc2-c2ccccc2)cc1	6.5	1.03
Cc1cc(=O)n2ccc(CN(C)C)c(O)c2n1	5.2	0.621*
Cc1ccc(S(=O)(=O)Nc2ccc(S(=O)(=O)NC(=O)C3CCCCC3)cc2)cc1	11.5	0.724*
Cc1ccccc1/C=C1/SC(=Nc2ccc(F)cc2)NC1=O	2.7	1.04
CCc1ccc(N2CC(C(=O)Nc3ccc(Cl)c(Cl)c3)CC2=O)cc1 (stereo not drawn)	7.2	1.01
COCCCNC(=O)C(=O)Nc1ccccc1C	0.0	1.1
COc1ccc(N2C(=O)NC(=O)/C(=C\c3cc(OC)c(OC)cc3OC)C2=O)cc1	1.2	1.01
CCOc1ccc(/C=C2\C(=O)NC(=O)N(c3ccc(C)cc3)C2=O)cc1Cl	41.3*	0.942
C/C(=N\NC(=O)c1cncc(Br)c1)c1ccc2ccccc2c1	7.8	1.03
Cc1cc2c(cc1Br)NC(=O)C2=O	15.0	0.76*
CCOc1cccc(C(=O)Nc2ccc3ccccc3c2)c1	12.6	1.05
Cc1ccccc1CNC(=O)c1cccc(Cl)c1	1.7	0.979
CCOc1ccc(N2C(=O)NC(=O)/C(=C\c3ccc(OCC)c(Cl)c3)C2=O)cc1	13.7	1.04
Cc1ccc(-c2nc3sccn3c2NC(=O)c2ccc(Cl)cc2)cc1	23.3	0.887
CCOC(=O)c1sc(NC(=O)c2nn3c(c2Cl)NC(c2cccs2)CC3C(F)(F)F)c(C(=O)OCC)c1C (stereo not drawn)	15.6	1.02
O=C(CSc1nnc(-c2ccco2)n1-c1ccccc1)Nc1ccccc1[N+](=O)[O-]	4.3	0.979
CCOC(=O)c1c(C)oc2c(Br)cc(NS(=O)(=O)c3ccccc3)cc12	13.9	0.972
SMILES	NS3h inh CB	Cy5 interf NS3h
CCC(C)c1ccc(NC(=O)c2ccc(Br)o2)c(O)c1 (stereo not drawn)	8.0	0.96
CCOc1ccc(/C=C2\C(=O)NC(=O)N(c3ccc(Cl)cc3)C2=O)cc1Cl	26.2	1.02
CC(=C(C#N)C#N)c1ccc2c(c1)OCO2	8.7	0.743*
COc1ccc(S(=O)(=O)N(CC(=O)Nc2ccccc2C(F)(F)F)Cc2ccccc2)cc1OC	14.2	0.633*
CN(C)c1ccc(C2C(C#N)=C(N)OC3=C2C(=O)CC(C)(C)C3)cc1 (stereo not drawn)	14.7	1.07
O=C(Nc1ccc2ccccc2c1)c1ccc(-c2cccc(Cl)c2)o1	5.2	0.942
O=[N+]([O-])c1cccc(N=Cc2ccc[nH]2)c1	9.6	0.68*
COc1cc(/C=C2\NC(=S)NC2=O)ccc1Oc1ccc([N+](=O)[O-])cn1	12.1	0.831
O=C1NC(=S)S/C1=C\c1ccc(C(=O)O)cc1	13.9	0.97
CCOc1ccc(/C=N\N2CCN(c3ccccc3OC)CC2)cc1OC	15.3	0.947
COc1ccc(-n2c(Cc3ccccc3)n[nH]c2=S)c(OC)c1	0.3	0.932
O=C1NC(=S)S/C1=C/c1ccc(OCc2cccc(C(=O)O)c2)cc1	46.1*	0.917
CCOc1cc(/C=N\NC(=O)/C(=C\c2ccc3c(c2)OCO3)NC(=O)c2ccccc2)ccc1O	8.8	1.01
CCN(CC)c1ccc(/C=C2\C(=O)NC(=O)N(c3cccc(C)c3)C2=O)c(OC)c1	12.6	1.31*
O=C1/C(=C/c2ccc(-c3cccc(Cl)c3)o2)SC(=S)N1C1CCS(=O)(=O)C1 (stereo not drawn)	11.6	1.09
COc1ccc(C(=O)Nc2ccccc2)cc1NC(=O)c1ccc(Cl)c(Cl)c1	11.5	0.912
Cc1ccc(C)n1-c1ccc(Br)cc1C(=O)O	48.9*	1.13
O=C1OC2C=CC(Br)=CC2=CC1C(=O)N1CCSC1c1ccccc1Cl (stereo not drawn)	21.3	0.726*
N#Cc1c2n(c3c(-c4ccccc4)ncnc13)CCC2	-0.6	1.12
COc1ccc(NC(=O)c2cnn3c2NC(c2ccccc2)CC3C(F)(F)F)cc1OC (stereo not drawn)	8.9	0.73*
Cc1cccc(CC2SC(=Nc3ccccc3)NC2=O)c1 (stereo not drawn)	9.8	0.958
CCc1cc2c(C)cc(=O)oc2cc1OC(C)=O	-2.5	0.981
COc1ccc(NC(=O)c2cnn3c2NC(c2ccco2)CC3C(F)(F)F)c(OC)c1 (stereo not drawn)	10.4	1.04
NC(=O)C(=O)NCc1ccc(Cl)cc1	3.1	0.655*
O=C(NCc1ccco1)c1nn2c(c1Cl)NC(c1cccs1)CC2C(F)(F)F (stereo not drawn)	7.7	1.09
SMILES	NS3h inh CB	Cy5 interf NS3h
O=C1CSC(=Nc2ccc(O)cc2)N1	4.2	0.993
O=C(c1nn2c(c1Cl)NC(c1cccs1)CC2C(F)(F)F)N1CCOCC1 (stereo not drawn)	1.2	0.67*
O=C(COc1ccc(Cl)cc1)Nc1ccc(I)cc1Cl	-1.3	1.23*
CC(O)c1cccc(NC(=O)c2cc3n(n2)C(C(F)(F)F)CC(c2ccc(Cl)cc2)N3)c1 (stereo not drawn)	-3.4	1.02
Cc1ccc(C(=O)/C=C/c2cn(-c3ccccc3)nc2-c2ccccc2)cc1	-2.8	0.964
O=C(O)c1ccccc1NC1=C(Cl)C(=O)N(c2cccc(Cl)c2)C1=O	8.2	1.12
Cn1ccnc1SCC(=O)Nc1cccc(C(F)(F)F)c1	9.6	0.764*
O=C1C(=C/C(Br)=C/c2ccccc2)SC(=S)N1Cc1ccccc1	7.5	1.06
Cc1ccc(-c2ccc(C=C3C(=O)NC(=O)NC3=O)o2)c([N+](=O)[O-])c1	41.3*	0.721*
CCCCOc1ccc(C(=O)O/N=C(\c2ccncc2)c2ccc([N+](=O)[O-])cc2)cc1	10.5	0.747*
CCc1c(C#N)c(N)nc(SCC(=O)c2ccc(-c3ccccc3)cc2)c1C#N	3.2	1.05
O=C(O)CCCC(=O)Nc1ccccc1	-8.6	0.891
O=C1C2C3C=CC(CC3)C2C(=O)N1/N=C\c1cc([N+](=O)[O-])cc(Br)c1O (stereo not drawn)	9.6	0.682*
O=C(Nc1ccc(-c2nc3ncccc3o2)cc1)c1ccc(-c2cccc(Cl)c2)o1	-44.1	1.21*

Bioassay records deposited in PubChem by Milwaukee Institute for Drug Discovery.
